Only some compounds are listed: those with a hit (about 3% of all), similar ones and a draw of the others.
ATG4B inh: ATG4B protease inhibitors, primary screen, biochemical, fluorescence, uHTS | ATG4B cleavage of LC3-PLA2, NBD-HPC fluorescence, 1 h | inhibition, % at 8.33 µM | 340,000 tested, 0.51% active; in the data active = inhibition above about 40%
DAGLB inh: DAGLB lipase inhibitors, primary screen, biochemical, fluorescence, HTS; inhibition, % at 5.17 µM; AID 504411, 2011; 340,000 tested, 0.059% active; HEK293T DAGLB membrane lysate, EnzChek fluorogenic substrate; Diacylglycerol lipase-beta (Homo sapiens), Q8NCG7; in the data active = inhibition above about 34%
PAFAH1B2 inh: PAFAH1B2 enzyme inhibitors, primary screen, biochemical, fluorescence polarization, human. Platelet-activating factor acetylhydrolase IB subunit alpha2 (Homo sapiens), P68402. recombinant PAFAH1B2, FP-rhodamine activity probe. inhibition, % at 3.39 µM. 340,000 tested, 1.2% active. AID 492953, 2010;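 active = inhibition above the mean of all tested compounds plus 3 SD, cut at about 24% in these data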
pPAFAH FP inh: pPAFAH enzyme inhibitors, primary screen, biochemical, fluorescence polarization, human; Platelet-activating factor acetylhydrolase (Homo sapiens), Q13093; recombinant pPAFAH, FP-rhodamine probe fluorescence polarization; inhibition, % at 3.39 µM; 330,000 tested, 1.5% active;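 active = inhibition above the mean inhibition across the screen plus 3 SD, cut at about 25% in these data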;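 note: inhibitors block binding of the rhodamine activity-based probe so polarization drops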
Target sequence (Q13093 whole entry, looked up): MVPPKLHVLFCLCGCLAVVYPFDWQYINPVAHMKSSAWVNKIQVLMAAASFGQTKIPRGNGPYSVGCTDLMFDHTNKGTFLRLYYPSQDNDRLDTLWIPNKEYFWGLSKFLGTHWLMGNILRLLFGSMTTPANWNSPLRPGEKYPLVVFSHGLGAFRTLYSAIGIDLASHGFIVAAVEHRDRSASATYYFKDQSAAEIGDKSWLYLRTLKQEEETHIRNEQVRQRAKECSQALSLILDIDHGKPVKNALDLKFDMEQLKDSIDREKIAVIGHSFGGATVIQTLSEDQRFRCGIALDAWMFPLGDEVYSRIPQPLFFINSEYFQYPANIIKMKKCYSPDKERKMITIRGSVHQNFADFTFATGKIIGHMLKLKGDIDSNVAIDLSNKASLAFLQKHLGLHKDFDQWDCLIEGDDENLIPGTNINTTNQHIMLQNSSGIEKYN
PAFAH1B3 FP inh: PAFAH1B3 enzyme inhibitors, primary screen, biochemical, fluorescence polarization, human; recombinant PAFAH1B3, FP-rhodamine probe; inhibition, % at 3.39 µM; Platelet-activating factor acetylhydrolase IB subunit alpha1 (Homo sapiens), Q15102; AID 492972, 2010; 340,000 tested, 0.28% active;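 active = inhibition above the screen-wide average of all tested compounds plus 3 SD, cut at about 25% in these data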
PAFAH2 FP inh: PAFAH2 enzyme inhibitors, primary screen, biochemical, fluorescence polarization, human; 340,000 tested, 0.99% active; recombinant PAFAH2, FP-rhodamine activity probe; inhibition, % at 3.39 µM;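 active = inhibition above the mean over all tested compounds plus 3 SD, cut at about 30% in these data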;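 note: inhibitors block probe labeling of enzyme so polarization drops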
Numbers stand for hits; . = inactive; / = not tested or not shown.

SMILES	ATG4B inh	DAGLB inh	PAFAH1B2 inh	pPAFAH FP inh	PAFAH1B3 FP inh	PAFAH2 FP inh
O=C(NCCc1ccc(Cl)cc1)C(=O)c1c[nH]c2ccccc12	.	.	28	.	.	.
N#Cc1c(NC(=O)C2CC(c3ccccc3O)=NO2)sc2c1CCC2 (stereo not drawn)	.	.	.	.	.	.
CCc1nc(N(CC)CC)c2oc3ccccc3c2n1	.	.	.	.	.	.
C[C@@H]1CN([C@@H](C)CO)C(=O)CCCn2nncc2CO[C@@H]1CN(C)S(=O)(=O)c1ccc(F)cc1	/	.	/	/	/	/
CCOC(=O)CCNC(=O)N1CCCC(Cc2ccccc2)(C(=O)OCC)C1 (stereo not drawn)	.	.	.	.	.	.
CC(/C=N/NC(=O)CSc1nnc(SCc2ccccc2)s1)=C\c1ccco1	.	.	.	27	.	.
Cn1cccc1C1C=C(c2ccc(C(C)(C)C)cc2)Nc2ncnn21 (stereo not drawn)	.	.	.	.	.	.
CCN1CCc2c(sc(NC(=O)Nc3ccc(Cl)c(Cl)c3)c2C(N)=O)C1	.	.	.	33	.	.
COC(=O)CCCC1=CC2=CC(=O)C(C)(OC(=O)C3CCCC3)C(=O)C2=CO1 (stereo not drawn)	.	.	.	31.9	.	.
COc1ccc(C2CC(c3ccccc3)=NN2c2ccc(N)cc2)cc1 (stereo not drawn)	.	.	.	26	.	.
O=S(=O)(c1ccc(F)cc1)n1cnc2ccccc21	.	.	25.8	.	.	.
CC1CC(C)CN(C(=O)Cc2c(C(=O)O)[nH]c3ccc(Cl)cc23)C1 (stereo not drawn)	.	.	81	.	.	.
O=S(=O)(O)c1cc(O)ccc1O	.	.	.	.	.	.
C=CCn1c(SCC(=O)Nc2cc(C)on2)nnc1-c1ccccc1OC	.	.	.	.	.	.
Cc1ccc(S(=O)(=O)N2CCC(=O)N(C(CO)Cc3ccccc3)CC2)cc1 (stereo not drawn)	.	.	24	.	.	.
CCN(CC)C(=O)[C@H]1CC(CC(=O)NC/C=C(\C)CCC=C(C)C)C(=O)N2CCc3c([nH]c4ccc(OC)cc34)[C@]12C (stereo partly drawn)	.	.	.	26	.	.
CC(C)c1ccc(-c2nc(N3CCOCC3)[nH]c(=O)c2C#N)cc1	.	.	33	.	.	.
CCCCC(=O)Nc1ncc(S(=O)(=O)c2ccc([N+](=O)[O-])cc2)s1	.	.	.	.	.	.
C=CCNC(=S)Nc1ccc2nsnc2c1	.	.	.	.	.	.
O=C(O)c1cccc2cc(-c3ccccc3)oc(=O)c12	.	.	.	.	.	.
CCOC(=O)c1cnc2ccc(C)cc2c1N(C)Cc1ccccc1	.	.	.	25.4	.	.
COc1ccc(NC(=S)Nc2ccc3nsnc3c2)cc1	.	.	.	.	66	41
Cc1nn(-c2ccccc2)c(C)c1NC(=O)COC(=O)CC(C)c1ccccc1 (stereo not drawn)	.	.	.	27	.	.
CCCOc1ccccc1OCC(=O)N1CCN(S(=O)(=O)c2ccc(Cl)cc2)CC1	.	.	25	.	.	.
Cc1cccc(CN2CCC(CNC(=O)CSc3cc(=O)n(C)c4cc(Cl)ccc34)CC2)c1	.	.	.	.	.	.
Nc1nonc1N/N=C\c1ccccc1	.	.	.	.	.	.
CCN(CC)C(=O)[C@H]1C[C@H](CC(=O)NC/C=C(\C)CCC=C(C)C)C(=O)N2CCc3c([nH]c4ccc(Cl)cc34)[C@]12C	.	.	.	.	.	.
Cc1ccc(S(=O)(=O)N2CCN(C(=O)CSc3ccc(F)cc3)CC2)cc1	.	.	26	.	.	.
COc1ccc(CNS(=O)(=O)CCNC(=O)c2ccc3c(c2)OCO3)cc1	.	.	.	.	.	.
